Hits are enriched below; roughly 1.3% of the tested compounds scored in any of these assays.
CD11b adhes enh: enhancers of CD11b/CD18 adhesion to fibrinogen, primary screen, K562 cells, luminescence. ATPlite luminescence. activation, % at 10 µM. 93,000 tested, 0.07% active;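 active = 10 µM primary screen giving 50% or more activity, confirmed by 40% or more on retest at that dose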
Target sequence (P05107 whole entry, looked up, other chains not shown): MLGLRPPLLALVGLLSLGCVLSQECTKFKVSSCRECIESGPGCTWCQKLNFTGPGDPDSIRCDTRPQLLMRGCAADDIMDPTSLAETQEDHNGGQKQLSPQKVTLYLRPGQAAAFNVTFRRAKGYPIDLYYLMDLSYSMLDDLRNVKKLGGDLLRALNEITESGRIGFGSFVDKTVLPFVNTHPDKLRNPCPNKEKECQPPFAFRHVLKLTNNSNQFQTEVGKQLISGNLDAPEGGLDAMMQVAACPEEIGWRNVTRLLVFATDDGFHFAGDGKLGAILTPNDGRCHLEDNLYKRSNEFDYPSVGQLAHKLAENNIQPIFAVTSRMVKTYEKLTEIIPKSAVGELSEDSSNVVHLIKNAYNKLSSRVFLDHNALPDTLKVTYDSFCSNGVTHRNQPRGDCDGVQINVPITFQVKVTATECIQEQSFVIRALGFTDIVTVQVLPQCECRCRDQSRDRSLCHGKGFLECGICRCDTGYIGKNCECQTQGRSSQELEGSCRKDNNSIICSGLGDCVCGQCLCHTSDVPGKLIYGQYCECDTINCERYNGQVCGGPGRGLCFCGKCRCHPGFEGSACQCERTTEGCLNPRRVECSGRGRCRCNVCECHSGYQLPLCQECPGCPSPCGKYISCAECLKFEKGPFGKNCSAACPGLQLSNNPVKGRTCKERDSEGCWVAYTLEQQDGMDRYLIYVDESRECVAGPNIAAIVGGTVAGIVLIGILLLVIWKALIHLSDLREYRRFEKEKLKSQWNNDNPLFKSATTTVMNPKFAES
CD11b adhes inh: inhibitors of CD11b/CD18 adhesion to fibrinogen, primary screen, K562 cells, luminescence; ATPlite luminescence; Mn2+ added to activate the integrin; inhibition, % at 10 µM; 93,000 tested, 0.54% active; AID 1497, 2009;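 active = primary inhibition of 50% or more at 10 µM, then 40% or more on retest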
Phagocytosis inh: inhibitors of macrophage phagocytosis, primary screen, imaging, J774A.1 cells, IgG beads. J774A.1 macrophage IgG-bead phagocytosis. inhibition, % at 5 µM. 110,000 tested, 0.07% active. AID 1029, 2008;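 active = inhibition above the mean of the plate negative controls plus 5 SD, cut at about 13% in these data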;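 note: phagocytic index as fraction of beads internalized from green versus red external bead signal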
SDO1 yeast rescue: growth rescue of sdo1-depleted yeast, primary screen, S. cerevisiae, bone marrow failure model; S. cerevisiae sdo1-depleted JHY4D growth rescue, OD600 30 h; hits give high values; pdr5 snq2 efflux-pump mutant strain; z-score at 10 µM; 140,000 tested, 0.21% active; AID 817, 2007;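 active = z-score above 3 at both the 24 hr and the 30 hr optical density reads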
MRP1 act: H69AR viability gain despite doxorubicin, primary screen, MRP-1 activator project, H69AR cells, CellTiter-Glo | viability rescue | viability increase, % at 10 µM | 140,000 tested, 0.61% active;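 active = viability gain under doxorubicin at or above a set limit, the compound median plus 3 SD, cut at about 4.7% in these data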;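 note: MRP-1 overexpressing cells given doxorubicin 25 µM after compound pretreatment; 18-22 h compound pretreatment then 72 h with doxorubicin before readout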
MRP reversal: reversal of MRP1-mediated doxorubicin resistance, primary screen, H69AR cells, doxorubicin co-treatment; H69AR cells + 2 uM doxorubicin, CellTiter-Glo, 72 h; differential viability (reversal), % at 10 µM; 85,000 tested, 0.04% active; AID 602, 2007;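 active = viability drop by adding the cancer drug above about 55%, with treated viability meeting a 40% cutoff, limit read from the data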;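 note: larger differential means the compound sensitizes cells more to doxorubicin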
SDO1 rescue DR: SDO1-depleted yeast growth rescue, concentration-response, diseases of bone marrow failure, JHY4D, OD600; shares compounds with SDO1 yeast rescue; S. cerevisiae JHY4D (SDO1-depleted) growth rescue, 30 h; hits give high values; efflux-deficient strain, SNQ2 and PDR5 mutated; OD recovery (test concentration not listed); 440 tested, 44% active;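 active = yeast growth recovered at 30 hours, either rising with dose fitted slope above 0.001 or with average optical density gain above 0.07, some results past the limit were not filed as active; inactive = growth falling with dose or no effect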
Of the large screens only hits and unclear results are named; the others gave an inactive call (follow-up assays come after a bar, where shown); ! = a repeat was not active; [ ] = remark or other dose.

O=C(NCc1ccco1)c1ccc(Br)c(S(=O)(=O)N2CCCCC2)c1	SDO1 yeast rescue 4.66 | SDO1 rescue DR 0.0718
Cc1cc(C)c(S(=O)(=O)c2ccccc2)c(Cl)n1	none (no result: MRP reversal)
CCn1c(O)c(/C=N/N=C/c2ccccc2)c2ccc(C3=NNC(=O)CC3)cc21	none
CCN(CC)S(=O)(=O)c1cc(C(=O)Nc2cccnc2)ccc1Cl	SDO1 yeast rescue 3.3 (no result: MRP reversal) | SDO1 rescue DR 0.093
COc1ccc(-c2nnc(SCC(=O)Nc3ccccc3OC)o2)cc1	SDO1 yeast rescue 7.5 (no result: CD11b adhes enh, CD11b adhes inh, Phagocytosis inh) | SDO1 rescue DR 0.1
COc1ccc(N(Cc2ccccc2)C(=O)CSc2nnc(Cn3nnc4ccccc43)o2)cc1	none
COc1ccc(CCNC(=O)CC(NS(=O)(=O)c2ccc(NC(C)=O)cc2)C(C)C)cc1OC (configuration not stated)	none (no result: CD11b adhes enh, CD11b adhes inh, Phagocytosis inh) | SDO1 rescue DR inactive
Cc1nc(NC(=O)c2cc3c(C)nn(-c4ccccc4)c3s2)sc1C(=O)Nc1ccccc1	none (no result: MRP reversal)
O=C(COc1ccc2c(C(F)(F)F)cc(=O)oc2c1)NCc1cccs1	none (no result: CD11b adhes enh, CD11b adhes inh, MRP reversal)
COCCNC(=O)C(=O)NCC1OCCN1C(=O)c1ccc(Cl)cc1 (configuration not stated)	SDO1 yeast rescue 11 (no result: CD11b adhes enh, CD11b adhes inh, Phagocytosis inh, MRP reversal) | SDO1 rescue DR inactive
COc1cccc(-n2c(CCn3nc(C)c([N+](=O)[O-])c3C)n[nH]c2=S)c1	SDO1 yeast rescue 3.2 (no result: CD11b adhes enh, CD11b adhes inh, MRP reversal) | SDO1 rescue DR inactive
COc1cccc(-c2nc(-c3ccccc3)[nH]c(=O)c2C#N)c1	none (no result: CD11b adhes enh, CD11b adhes inh, Phagocytosis inh, MRP reversal)
CCCc1nnc(SCC(=O)N2CCCC2)n1CC1CCCO1 (configuration not stated)	SDO1 yeast rescue 3.17 | SDO1 rescue DR inactive
Cc1cccc2c(SCC(=O)NCC3CCCO3)nc(-c3ccc(F)cc3)nc12 (configuration not stated)	none (no result: CD11b adhes enh, CD11b adhes inh, Phagocytosis inh, MRP reversal) | SDO1 rescue DR 0.11
O=C(CCSc1ccc(Cl)c(Cl)c1)NC12CC3CC(CC(C3)C1)C2	none (no result: MRP reversal)
CCCc1nnc(SCC(=O)N2CCCCC2)n1CC1CCCO1 (configuration not stated)	none (no result: CD11b adhes enh, CD11b adhes inh, Phagocytosis inh)
CC(=O)N(C1=C(O)c2ccccc2C(=O)C1=O)C1CCCCC1	SDO1 yeast rescue 3.1[12.9 µM] (no result: CD11b adhes enh, CD11b adhes inh, Phagocytosis inh, MRP reversal) | SDO1 rescue DR 0.074
O=S(=O)(Nc1nc2ccccc2nc1NCc1ccco1)c1ccccc1	none
Cc1cc(NC(=O)CSc2nc3c(c(-c4cccnc4)c2C#N)CCC3)no1	none | SDO1 rescue DR inactive
O=c1[nH]c(=O)n(-c2ccccc2)c2c1C(C(F)(F)F)(C(F)(F)F)N=C(CCC1CCCCC1)N2	none (no result: CD11b adhes enh, CD11b adhes inh, MRP reversal)
O=S(=O)(/N=C(/Nc1ccc(F)c(F)c1F)c1ccccc1)c1ccccc1	none (no result: CD11b adhes enh, CD11b adhes inh, MRP reversal)
CCOc1ccc(CCN2C(=O)C3C4C=CC(C4)C3C2=O)cc1OCC (configuration not stated)	none | SDO1 rescue DR inactive
O=C1CN=CN=CN1c1ccc(Cl)cc1Cl	none (no result: CD11b adhes enh, CD11b adhes inh, MRP reversal)
CC(/C=C/c1ccc2c(c1)OCO2)=N/NC(=O)COc1ccc(C)cc1	none (no result: MRP reversal)
CCC(=O)NC1(C(F)(F)F)C(=O)Nc2c1c(=O)[nH]c(=O)n2Cc1ccco1 (configuration not stated)	SDO1 yeast rescue 14.8 | SDO1 rescue DR inactive
CCOC(=O)c1cnc2ccc(C)cc2c1Sc1ccc(F)cc1	SDO1 yeast rescue 13 (no result: MRP reversal) | SDO1 rescue DR 0.097
CCN(CC)S(=O)(=O)c1ccc(-c2nnc(SCC(=O)Nc3ccc(OC)cc3)o2)cc1	none (no result: CD11b adhes enh, CD11b adhes inh, Phagocytosis inh)
COc1ccc(OC)c(-c2c3cc(O)c(=O)cc-3oc3cc(O)c(O)cc23)c1	SDO1 yeast rescue 5.68 (no result: CD11b adhes enh, CD11b adhes inh, MRP reversal) | SDO1 rescue DR inactive
CCCC/C(C)=N/NC(=O)c1cn(-c2ccccc2)nc1-c1ccccc1	none (no result: MRP reversal)
CC(C)NC(=O)COC(=O)c1cc(F)c(F)cc1Cl	SDO1 yeast rescue 5.57 (no result: MRP reversal) | SDO1 rescue DR 0.0845
COc1ccc([C@H]2[C@H](C(=O)C(C)(C)C)N3N=Cc4ccccc4C3[C@]23N=C(c2ccccc2)OC3=O)cc1 (some centres not stated)	none
CCN(CC)S(=O)(=O)c1ccc(-c2nnc(SCC(=O)Nc3ccc(OC)c(OC)c3)o2)cc1	none | SDO1 rescue DR inactive
Cc1ccc([N+](=O)[O-])cc1N(CC(=O)Nc1ccc(S(=O)(=O)Nc2cccc(C(F)(F)F)c2)cc1)S(C)(=O)=O	none (no result: CD11b adhes enh, CD11b adhes inh, MRP reversal)
CCNS(=O)(=O)c1ccc(C(=O)Nc2ccccc2)cc1	none
Cn1nnnc1SCC(=O)NC1CCCCC1	none | SDO1 rescue DR inactive
COc1ccccc1NC(=O)CSc1nc(C)c2c(c1C#N)CCCC2	none | SDO1 rescue DR 0.078
COC(=O)c1ccc(-c2nn(C)c(=O)c3ccccc23)cc1	SDO1 yeast rescue 8.5 | SDO1 rescue DR 0.076
C=CCSc1nccc(-c2cc(Cl)sc2Cl)n1	none
COc1ccc(OC)c(C2=NOC(C(=O)NCc3ccco3)C2)c1 (configuration not stated)	SDO1 yeast rescue 7.6 | SDO1 rescue DR inactive
CCCN1C(=O)SC(CC(=O)Nc2ccccc2C)C1=O (configuration not stated)	none (no result: CD11b adhes enh, CD11b adhes inh, Phagocytosis inh)
CN1CCN(C(=O)C2CCC(CNS(=O)(=O)c3cccc4cccnc34)CC2)CC1 (configuration not stated)	none (no result: Phagocytosis inh)
Cc1nc([N+](=O)[O-])c(Br)n1CC(=O)c1ccccc1	none
CCOc1ccc(C(=O)N/N=C/c2ccc(-c3ccc(S(=O)(=O)Nc4ncccn4)cc3)o2)cc1	none (no result: MRP reversal)
COC(=O)c1ccccc1NC(=S)NC(=O)CC(C)C	SDO1 yeast rescue 5.6 (no result: CD11b adhes enh, CD11b adhes inh, Phagocytosis inh, MRP reversal) | SDO1 rescue DR inactive
NC(=O)c1ccc(C(F)(F)F)n(Cc2ccccc2Cl)c1=O	none (no result: MRP reversal)
O=C(CSc1nnc(-c2ccco2)n1Cc1ccco1)NCc1cccs1	SDO1 yeast rescue 6.5 | SDO1 rescue DR 0.071
Cc1ccccc1S(=O)(=O)c1c(C)cc(C)n(CC(C)C)c1=O	SDO1 yeast rescue 5.5 | SDO1 rescue DR 0.11
Cc1c(C(=O)NCc2ccccn2)sc2nc(-c3ccc(F)cc3)cn12	none (no result: Phagocytosis inh)
O=c1c2cnn(-c3ccccc3)c2ncn1Cc1ccccc1F	SDO1 yeast rescue 9.46 (no result: MRP reversal) | SDO1 rescue DR inactive
Cc1ccc(S(=O)(=O)CC2CSc3nc(N)cc(=O)n32)cc1 (configuration not stated)	none
CCSc1ccccc1C(=O)NCc1ccco1	none
CCN(CC)C(=O)Oc1cc(=O)n(C)c2ccccc12	none (no result: CD11b adhes enh, CD11b adhes inh, MRP reversal)
CC(C)NC(=O)c1ccccc1NC(=O)CN(c1ccc2c(c1)OCO2)S(C)(=O)=O	SDO1 yeast rescue 3.07 (no result: MRP reversal) | SDO1 rescue DR inactive
COc1cc2nc(SCc3ccc(F)cc3)n(Cc3cccs3)c(=N)c2cc1OC	none (no result: CD11b adhes enh, CD11b adhes inh, Phagocytosis inh, MRP reversal)
COc1cccc(/C=N/n2cnc3ccccc32)c1OC	none
O=C(Cc1ccc(Br)cc1)N1CCN(c2ccccc2)CC1	none

High-throughput results: PubChem BioAssay, several laboratories
